The list is not random: actives were taken first. Their share in the collection is about 8.9%.
SW480 rerep: A quantitative high throughput screen for small molecules that induce DNA re-replication in SW480 colon adenocarcinoma cells. SW480 DNA re-replication, Hoechst DNA content imaging, 48 h. Potency, µM (titrated, usually from 46.1 µM), without a hit: at the highest dose re-replication activation, most hits filed as activators. 1.8% of 340,000 active. AID 624297, 2012; note: potency is the fitted concentration of half-maximal effect; % of control where 0% means no effect; nearly all actives have a fitted effect of over 55% in size
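250 cells/well; 23 nL cpd via pin tool; 48 hr, 37 C, 5% CO2; Hoechst 40 min; imager read of total nuclear intensity, ex 405/em 500-530 nm.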
DRD3 agonist: qHTS of D3 Dopamine Receptor Agonist: qHTS; D(3) dopamine receptor (Homo sapiens), P35462; D3R DiscoveRx beta-arrestin cells, luminescence, 90 min; 0.58% of 410,000 active; AID 652048, 2013; max activation, %; in the data active = max activation above about 30%; note: 0% is about no effect
Target sequence (P35462 whole entry, looked up): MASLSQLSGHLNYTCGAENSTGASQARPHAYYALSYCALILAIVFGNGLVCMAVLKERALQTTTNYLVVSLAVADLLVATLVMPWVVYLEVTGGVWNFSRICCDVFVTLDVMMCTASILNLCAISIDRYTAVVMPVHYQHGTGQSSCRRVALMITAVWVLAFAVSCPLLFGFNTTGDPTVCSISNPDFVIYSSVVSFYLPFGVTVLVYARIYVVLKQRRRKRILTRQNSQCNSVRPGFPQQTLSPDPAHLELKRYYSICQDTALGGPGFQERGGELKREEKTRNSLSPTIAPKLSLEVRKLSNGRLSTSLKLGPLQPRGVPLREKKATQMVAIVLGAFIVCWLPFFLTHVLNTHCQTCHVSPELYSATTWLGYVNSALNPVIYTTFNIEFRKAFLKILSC
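Agonist-mode cell screen: cells plated at 1500/well and incubated overnight at 37 °C, then exposed to library compounds for 90 min at 37 °C. Detection reagent was added for 30–60 min at room temperature, and luminescence was read.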
KB-V1 cytotox: qHTS assay for MDR1-selective chemotherapeutics: Primary screen using the drug-selected MDR subline cells KB-V1 | KB-V1 MDR cells viability, CellTiter-Glo, 72 h | Potency, µM (titrated, usually from 46.1 µM), hits mostly cytotoxic | 3.4% of 400,000 active; note: potency is the fitted concentration of half-maximal effect; % is set by controls: 0 for no effect and ±100 for the full control effect; nearly all actives have a fitted effect of over 60% in size
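In this primary screen, KB-V1 cells overexpressing P-gp are incubated with library compounds (lowest to highest concentration) for 72 h at 37 degrees C before a luminescent ATP viability read.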
D3 antag: qHTS of D3 Dopamine Receptor Antagonist: qHTS; 2.5% of 360,000 active; max response, negative = inhibition, %; D3R cells, DiscoveRx beta-arrestin luminescence, antagonist mode; active compounds read low; D(3) dopamine receptor (Homo sapiens), P35462; in the data active = max response below about -50%; inconclusive = no clear call, values can overlap the other calls; note: % is set by controls: 0 for no effect and ±100 for the full control effect
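Cells plated overnight at 1500 cells/well, then exposed to library compounds with dopamine controls for 90 minutes at 37 degrees C. DiscoveRx reagent added for 30–60 minutes at room temperature; luminescence read, quantitative HTS format.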
KB-3-1 tox: qHTS assay for MDR1-selective chemotherapeutics: Primary screen using the parental adenocarcinoma cell KB-3-1; KB-3-1 viability, CellTiter-Glo ATP luminescence, 72 h; Potency, µM (top dose mostly 46.1 µM), hits mostly cytotoxic; 1.4% of 400,000 active; note: potency is the fitted concentration of half-maximal effect; % is set by controls: 0 for no effect and ±100 for the full control effect; nearly all actives have a fitted effect of over 60% in size
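KB-3-1 cells, DMEM (no phenol red) + 10% FBS; compound by pin transfer, 72 h, 37 °C. Readout: CellTiter-Glo luminescence after 10 min. Data normalized, curve-fitted.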
MCF10A rereplic: A quantitative high throughput screen for small molecules that induce DNA re-replication in MCF 10a normal breast cells | MCF 10A DNA re-replication, Hoechst nuclear intensity, 48 h | Potency, µM (highest dose often 46.1 µM), inactives show top-dose activity, positive = re-replication, usual class: activators | 2.9% of 350,000 active; note: potency is the fitted concentration of half-maximal effect; % of control where 0% means no effect; nearly all actives have a fitted effect of over 50% in size
* marks the source's active call; other numbers are inactive results; i = inactive; ? = inconclusive; · = not tested or not shown; [ ] = dose if it differs, or a comment. Unless noted, calls come from the whole dose curve; as a rule, active = well fitted curve in the direction sought with a large enough effect; inconclusive = small, poorly fitted or top-dose-only effect, or another doubt; inactive = no such curve, though single readings can be large; an effect the other way counts as inactive or inconclusive.

SMILES	SW480 rerep	DRD3 agonist	KB-V1 cytotox	D3 antag	KB-3-1 tox	MCF10A rereplic
O=C1CC(C(=O)N(c2ccc(F)cc2)C(C(=O)NC2CCCC2)c2ccccn2)CS1 (configuration not stated)	-5.4%	-10.2	11.6µM*	-19.7	i	5.0%
O=C(/C=C/c1ccccc1Cl)Nc1cccc([S+](=O)([O-])Nc2ccccc2F)c1	·	·	i	·	?	·
COc1ccc(CNC(=O)Cn2ncc3c(=O)oc4ccccc4c32)c(OC)c1	·	-17.2	i	·	i	·
CCNC(=O)C1(C)CCN(C(=O)c2ccc3c(c2)CCO3)C1 (configuration not stated)	·	0.7	i	-50.8*	i	·
Cc1cc(C)n2nc(SCCC(=O)NCCc3ccccc3)nc2n1	-3.0%	1.4	14.6µM*	0.3	i	10.3%
CN(C)N=Nc1ccc(/C=C2\C=Cc3ccccc32)cc1	·	·	?	·	i	·
Cc1occc1C(=O)Nc1sc2c(c1C(N)=O)CCC(C(C)(C)C)C2 (configuration not stated)	-5.3%	6.7	i	-5.0	i	6.7%
O=C(Nc1nnc(C(F)(F)F)s1)c1ccc(Br)s1	1.8%	5.4	2.91µM*	8.5	4.61µM*	18.5%
Cc1ccc(-c2nc3ccccc3o2)cc1NC(=O)c1cccc2c(Cl)cccc12	·	-1.2	?	·	i	·
Cc1ccc2[nH]c(C)c(/C=C/c3cc[n+](C)cc3)c2c1	?	8.5	i	-6.6	2.06µM*	47.1%
COc1ccc(-c2c(-c3ccc4c(c3)OCO4)noc2-c2ccsc2)cn1	·	·	?	·	i	·
Oc1ccccc1/C=N/Nc1cc(N2CCCC2)nc(N2CCCC2)n1	?	5.9	i	-9.5	?	18.4µM*
C=CCn1c(SCC(=O)c2ccccc2)nnc1-c1cc2ccccc2o1	-4.4%	-4.4	?	55.9	i	15.8%
CC(=O)Nc1nc(-c2ccc([N+](=O)[O-])cc2)cs1	-41.9%	0.5	i	7.3	i	0.1%
Cc1ccc(NC(=O)c2ccc(=O)n(Cc3ccccc3C)c2)c(C)c1	·	6.9	?	·	i	·
CCn1c(=N)c(C(=O)NC2CCCC2)cc2c(=O)n3cc(C)ccc3nc21	·	8.7	i	·	i	·
COc1ccc(CNC(=O)C2(c3cccs3)CCOCC2)cc1	·	-8.1	i	·	i	·
COc1ccc2c(CC(=O)N(C)CC3COc4ccccc4O3)coc2c1 (configuration not stated)	2.3%	-1.2	18.4µM*	6.1	i	0.4%
CCOC(=O)C1=C(C)N2C(=C(C#N)[C@@H]1c1ccc(C(=O)OC)cc1)SC[C@@]2(O)C(C)(C)C	?	-5.8	?	-4.3	i	20.6µM*
CCOP1(=O)OCC2OC(n3cnc4c(N)ncnc43)C(O)C2O1 (configuration not stated)	-17.5%	12.7	i	12.1	i	14.6µM*
CC1CCCN(c2c([N+](=O)[O-])c(=O)oc3ccccc23)C1 (configuration not stated)	-0.3%	-7.5	i	-14.7	i	3.6%
Cc1nn(-c2ccccc2)c(C)c1NC(=O)COc1ccc(Br)cc1Cl	-4.7%	11.4	?	7.9	14.6µM*	?
Cc1ccc(-c2nnc(N3CCN(C(=O)COc4ccccc4)CC3)c3ccccc23)cc1	15.2%	0.5	2.59µM*	57.0	18.4µM*	?
Nc1ccc(C(=O)OCc2nc3ccccc3s2)cc1	-14.8%[1.84 µM]	-4.6	i	-50.7*	i	13.6%
CCc1ccc(NC(=O)CN2C(=O)C3(SCC(=O)N3c3ccccc3)c3ccccc32)cc1 (configuration not stated)	·	-13.4	i	·	i	·
SMILES	SW480 rerep	DRD3 agonist	KB-V1 cytotox	D3 antag	KB-3-1 tox	MCF10A rereplic
Cc1c(Cl)cccc1NC(=O)CSc1nc(=O)[nH]c2c1CCC2	·	0.7	·	·	·	·
CC(C)NS(=O)(=O)c1ccc(CCC(=O)Nc2cc(Cl)ccc2Oc2ccccc2)cc1	4.6%	4.4	i	17.4	?	17.7%
Cc1ccccc1OCc1nnc(SCc2cc(=O)c3ccc(C)c(C)c3[nH]2)n1C	·	-8.2	i	·	i	·
CC1CC(C)CN(CCOc2ccc(Cl)cc2Cl)C1 (configuration not stated)	-2.9%	-1.8	?	-96.7*	i	17.3%
Cc1ccc2[nH]c3c(N4CCN(Cc5ccccc5)CC4)ncnc3c2c1	?	4.8	11.6µM*	-14.2	?	?
CC(=O)c1c(C)[nH]c(C(=O)Nc2nc(-c3ccc(Cl)cc3)cs2)c1C	-9.2%	10.1	?	4.7	?	23.1µM*
COc1ccc(-c2cnc(N3CCC(C(N)=O)CC3)s2)cc1OC	·	·	i	·	i	·
CC1CCc2c(sc(NC(=O)Cn3nnc(-c4ccc(C(F)(F)F)cc4)n3)c2C#N)C1 (configuration not stated)	·	6.3	?	·	i	·
O=c1[nH]c2cc3ccccc3cc2nc1-c1nnnn1C1CCCC1	·	-15.2	i	-68.1*	5.8µM*	·
Cc1ccc(OCC(=O)Nc2ccc3c(c2)nc(CCN2CCC(C)CC2)n3C)cc1	?	-16.5	i	-54.2*	i	1.8%
Cc1ccc2oc(C(=O)N(Cc3ccc(N(C)C)cc3)CC3CCCO3)c(C)c2c1 (configuration not stated)	-5.5%	2.7	?	34.8	i	?
Cn1c(O)c(N=NC(=O)c2ccccc2O)c2ccccc21	?	-5.7	16.4µM*	-11.9	i	?
COc1cccc(C(=O)NCCS(=O)(=O)N2CCCC2)c1	-1.6%	-5.0	i	-62.6*	i	-2.9%
O=C(CN1C(=O)C2(OCCO2)c2ccccc21)c1ccc(Cl)cc1	-0.5%	2.7	20.6µM*	-22.0	i	12.9%
COc1cc(CNC2CCCCCCC2)cc(Cl)c1OC	?	-5.9	?	22.5	?	15.2%
COc1ccc(NC2=CC(=O)CC(C)(C)C2)cc1OC	2.5%	1.0	i	-10.4	i	-11.6%
CCN(CC)CCOC(=O)c1ccc(NC(=O)/C=C/c2cccs2)cc1	-39.7%	-12.3	i	-101.4*	i	?
CC(C)(C)C(=O)OCOC(=O)C1N2C(=O)CC2S(=O)(=O)C1(C)C (configuration not stated)	·	5.3	·	·	·	·
Cc1ccc(-c2c3c(=O)n(C)c(=O)n(C)c3cn2N2CCOCC2)cc1	-9.8%	3.0	i	-50.8*	i	?

Assay outcomes from PubChem BioAssay.
